Laboratory results published in ChEMBL document CHEMBL1961873, “Compounds: GSK PKIS; Assays: Nanosyn kinase panel” (2012).

What was measured:
[1] = target: T1, Serine/threonine-protein kinase D2 (Homo sapiens) (UniProt Q9BZL6); conditions: at 1 µM;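 further: mean value of PRKD2 inhibition, from the GSK PKIS screening panel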
T1 sequence (whole entry): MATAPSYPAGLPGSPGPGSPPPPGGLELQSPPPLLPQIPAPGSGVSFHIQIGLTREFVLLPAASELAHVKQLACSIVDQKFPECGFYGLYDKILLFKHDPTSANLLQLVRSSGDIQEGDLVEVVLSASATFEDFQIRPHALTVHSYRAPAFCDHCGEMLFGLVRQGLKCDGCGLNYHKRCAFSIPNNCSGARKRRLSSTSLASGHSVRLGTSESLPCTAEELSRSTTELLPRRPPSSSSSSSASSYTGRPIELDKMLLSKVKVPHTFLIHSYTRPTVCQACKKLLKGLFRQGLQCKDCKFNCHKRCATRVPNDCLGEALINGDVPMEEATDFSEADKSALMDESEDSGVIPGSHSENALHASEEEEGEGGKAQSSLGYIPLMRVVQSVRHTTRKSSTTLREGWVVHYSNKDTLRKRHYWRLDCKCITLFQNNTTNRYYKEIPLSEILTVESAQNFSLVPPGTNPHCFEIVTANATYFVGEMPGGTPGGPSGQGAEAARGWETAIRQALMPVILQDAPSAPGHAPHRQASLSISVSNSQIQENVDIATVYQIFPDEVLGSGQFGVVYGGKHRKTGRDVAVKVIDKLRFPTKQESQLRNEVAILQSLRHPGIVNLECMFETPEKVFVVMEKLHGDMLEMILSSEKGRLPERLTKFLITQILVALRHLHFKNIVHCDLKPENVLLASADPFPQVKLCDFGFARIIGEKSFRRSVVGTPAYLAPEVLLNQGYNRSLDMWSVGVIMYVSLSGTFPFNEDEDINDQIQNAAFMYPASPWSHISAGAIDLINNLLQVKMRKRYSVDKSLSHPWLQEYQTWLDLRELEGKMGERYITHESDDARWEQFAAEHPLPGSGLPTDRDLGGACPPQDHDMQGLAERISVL

[2] = target: T2, Serine/threonine-protein kinase D3 (Homo sapiens) (UniProt O94806); conditions: at 0.1 µM
T2 sequence (whole entry): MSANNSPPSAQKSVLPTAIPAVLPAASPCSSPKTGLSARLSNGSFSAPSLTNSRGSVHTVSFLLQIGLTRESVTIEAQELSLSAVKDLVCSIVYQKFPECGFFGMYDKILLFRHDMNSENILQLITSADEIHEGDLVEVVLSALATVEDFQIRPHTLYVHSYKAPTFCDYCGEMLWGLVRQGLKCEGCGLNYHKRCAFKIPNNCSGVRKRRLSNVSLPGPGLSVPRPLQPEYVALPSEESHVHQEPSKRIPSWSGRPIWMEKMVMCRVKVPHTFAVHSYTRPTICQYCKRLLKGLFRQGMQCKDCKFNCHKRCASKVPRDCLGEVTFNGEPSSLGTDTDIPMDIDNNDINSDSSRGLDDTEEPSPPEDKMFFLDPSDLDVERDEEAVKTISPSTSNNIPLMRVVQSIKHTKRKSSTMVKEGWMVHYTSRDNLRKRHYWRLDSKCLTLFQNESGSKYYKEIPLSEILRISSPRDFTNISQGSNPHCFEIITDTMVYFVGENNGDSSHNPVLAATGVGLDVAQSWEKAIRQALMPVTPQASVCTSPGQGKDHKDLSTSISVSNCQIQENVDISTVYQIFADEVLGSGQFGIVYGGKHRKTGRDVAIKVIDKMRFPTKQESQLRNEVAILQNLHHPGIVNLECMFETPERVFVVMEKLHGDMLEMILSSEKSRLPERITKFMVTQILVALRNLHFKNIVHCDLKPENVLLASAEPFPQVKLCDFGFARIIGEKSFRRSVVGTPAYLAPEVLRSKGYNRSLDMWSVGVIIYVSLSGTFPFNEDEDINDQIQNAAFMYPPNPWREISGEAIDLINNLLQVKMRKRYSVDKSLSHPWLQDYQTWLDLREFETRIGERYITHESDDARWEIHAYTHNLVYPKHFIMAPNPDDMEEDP

[3] = target: T2, Serine/threonine-protein kinase D3 (Homo sapiens); conditions: at 1 µM
[4] = target: T3, cGMP-dependent protein kinase 1 (Homo sapiens) (UniProt Q13976); conditions: at 0.1 µM
T3 sequence (whole entry): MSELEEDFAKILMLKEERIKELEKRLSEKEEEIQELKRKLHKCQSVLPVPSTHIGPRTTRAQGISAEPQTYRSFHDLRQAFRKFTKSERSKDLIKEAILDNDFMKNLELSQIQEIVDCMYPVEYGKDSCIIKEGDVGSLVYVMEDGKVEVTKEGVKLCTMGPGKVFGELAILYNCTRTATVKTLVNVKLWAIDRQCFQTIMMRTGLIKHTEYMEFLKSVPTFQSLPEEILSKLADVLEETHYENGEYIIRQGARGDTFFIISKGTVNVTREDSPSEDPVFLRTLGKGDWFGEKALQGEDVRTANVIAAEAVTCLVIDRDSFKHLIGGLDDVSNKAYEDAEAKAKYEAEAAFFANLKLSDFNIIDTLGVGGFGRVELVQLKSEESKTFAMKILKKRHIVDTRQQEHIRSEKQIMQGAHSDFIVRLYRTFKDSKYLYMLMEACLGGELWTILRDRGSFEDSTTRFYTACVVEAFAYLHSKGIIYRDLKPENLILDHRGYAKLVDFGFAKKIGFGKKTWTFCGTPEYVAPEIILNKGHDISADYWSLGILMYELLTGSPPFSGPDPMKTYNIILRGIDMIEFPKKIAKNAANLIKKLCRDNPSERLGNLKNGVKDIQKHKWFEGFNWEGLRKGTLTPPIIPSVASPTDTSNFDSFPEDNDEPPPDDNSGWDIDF

[5] = target: T3, cGMP-dependent protein kinase 1 (Homo sapiens); conditions: at 1 µM
[6] = target: T4, cGMP-dependent protein kinase 2 (Homo sapiens) (UniProt Q13237); conditions: at 0.1 µM
T4 sequence (whole entry): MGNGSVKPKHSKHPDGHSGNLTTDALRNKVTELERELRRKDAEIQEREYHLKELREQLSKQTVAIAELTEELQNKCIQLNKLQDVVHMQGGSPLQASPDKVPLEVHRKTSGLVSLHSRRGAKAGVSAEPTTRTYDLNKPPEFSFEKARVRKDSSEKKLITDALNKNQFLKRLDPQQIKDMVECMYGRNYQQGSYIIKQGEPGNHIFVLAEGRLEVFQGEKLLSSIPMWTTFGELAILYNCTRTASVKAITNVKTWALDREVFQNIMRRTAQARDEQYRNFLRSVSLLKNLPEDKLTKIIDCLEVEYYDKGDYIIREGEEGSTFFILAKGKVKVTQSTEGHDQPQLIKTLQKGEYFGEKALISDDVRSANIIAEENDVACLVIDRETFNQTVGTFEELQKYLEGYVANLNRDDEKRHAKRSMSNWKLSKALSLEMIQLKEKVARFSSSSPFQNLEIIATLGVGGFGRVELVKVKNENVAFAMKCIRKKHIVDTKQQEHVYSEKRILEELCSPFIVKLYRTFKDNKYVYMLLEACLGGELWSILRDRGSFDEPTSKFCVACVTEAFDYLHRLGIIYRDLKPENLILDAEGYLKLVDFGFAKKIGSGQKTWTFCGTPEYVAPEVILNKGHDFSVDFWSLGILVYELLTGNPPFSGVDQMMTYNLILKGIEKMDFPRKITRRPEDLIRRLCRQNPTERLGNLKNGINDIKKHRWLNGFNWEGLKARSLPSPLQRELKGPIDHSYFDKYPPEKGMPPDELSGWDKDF

[7] = target: T4, cGMP-dependent protein kinase 2 (Homo sapiens); conditions: at 1 µM
[8] = target: T5, cAMP-dependent protein kinase catalytic subunit PRKX (Homo sapiens) (UniProt P51817); conditions: at 0.1 µM
T5 sequence (whole entry): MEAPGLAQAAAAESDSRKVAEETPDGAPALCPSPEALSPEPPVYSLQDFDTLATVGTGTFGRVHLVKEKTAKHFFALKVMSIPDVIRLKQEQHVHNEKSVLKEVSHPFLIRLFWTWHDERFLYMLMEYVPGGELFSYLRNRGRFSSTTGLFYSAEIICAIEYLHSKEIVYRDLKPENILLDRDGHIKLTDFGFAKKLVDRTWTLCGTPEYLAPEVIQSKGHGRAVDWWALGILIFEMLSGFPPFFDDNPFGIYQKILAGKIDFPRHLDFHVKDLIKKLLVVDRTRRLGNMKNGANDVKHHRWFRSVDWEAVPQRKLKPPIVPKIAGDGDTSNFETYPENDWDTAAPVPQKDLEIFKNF

[9] = target: T5, cAMP-dependent protein kinase catalytic subunit PRKX (Homo sapiens); conditions: at 1 µM
[10] = target: Rho-associated protein kinase 1 (Homo sapiens) (UniProt Q13464); conditions: at 0.1 µM
[11] = target: Rho-associated protein kinase 1 (Homo sapiens) (UniProt Q13464); conditions: at 1 µM
[12] = target: Rho-associated protein kinase 2 (Homo sapiens) (UniProt O75116); conditions: at 0.1 µM
[13] = target: Rho-associated protein kinase 2 (Homo sapiens) (UniProt O75116); conditions: at 1 µM
[14] = target: Ribosomal protein S6 kinase alpha-1 (Homo sapiens) (UniProt Q15418); conditions: at 0.1 µM
[15] = target: Ribosomal protein S6 kinase alpha-1 (Homo sapiens) (UniProt Q15418); conditions: at 1 µM
[16] = target: Ribosomal protein S6 kinase alpha-3 (Homo sapiens) (UniProt P51812); conditions: at 0.1 µM
[17] = target: Ribosomal protein S6 kinase alpha-3 (Homo sapiens) (UniProt P51812); conditions: at 1 µM
[18] = target: Ribosomal protein S6 kinase alpha-2 (Homo sapiens) (UniProt Q15349); conditions: at 0.1 µM
[19] = target: Ribosomal protein S6 kinase alpha-2 (Homo sapiens) (UniProt Q15349); conditions: at 1 µM
[20] = target: Ribosomal protein S6 kinase alpha-6 (Homo sapiens) (UniProt Q9UK32); conditions: at 0.1 µM;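 further: reported value is the mean inhibition of RSK4, from the GSK PKIS kinase inhibitor screen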
Sequence of Ribosomal protein S6 kinase alpha-6 (Homo sapiens) (Q9UK32 whole entry): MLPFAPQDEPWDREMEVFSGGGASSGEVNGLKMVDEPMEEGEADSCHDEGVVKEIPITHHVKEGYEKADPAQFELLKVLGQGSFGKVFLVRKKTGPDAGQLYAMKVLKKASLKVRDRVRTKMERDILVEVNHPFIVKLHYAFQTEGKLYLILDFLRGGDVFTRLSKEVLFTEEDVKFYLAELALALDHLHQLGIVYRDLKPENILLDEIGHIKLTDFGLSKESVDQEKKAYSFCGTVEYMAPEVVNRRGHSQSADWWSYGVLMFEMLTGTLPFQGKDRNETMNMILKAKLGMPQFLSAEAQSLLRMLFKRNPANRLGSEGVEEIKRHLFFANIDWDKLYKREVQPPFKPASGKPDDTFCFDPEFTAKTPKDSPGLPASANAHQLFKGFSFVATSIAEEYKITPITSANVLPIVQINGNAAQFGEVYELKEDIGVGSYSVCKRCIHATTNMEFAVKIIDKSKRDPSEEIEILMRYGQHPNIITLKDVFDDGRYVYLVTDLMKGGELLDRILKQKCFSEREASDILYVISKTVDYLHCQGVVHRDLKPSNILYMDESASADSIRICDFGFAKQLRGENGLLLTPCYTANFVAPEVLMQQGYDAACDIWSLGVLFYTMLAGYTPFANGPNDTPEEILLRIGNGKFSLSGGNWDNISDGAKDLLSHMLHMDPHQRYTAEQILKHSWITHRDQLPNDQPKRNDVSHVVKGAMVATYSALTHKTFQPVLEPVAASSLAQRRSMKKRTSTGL

Sequence of Ribosomal protein S6 kinase alpha-2 (Homo sapiens) (Q15349 whole entry): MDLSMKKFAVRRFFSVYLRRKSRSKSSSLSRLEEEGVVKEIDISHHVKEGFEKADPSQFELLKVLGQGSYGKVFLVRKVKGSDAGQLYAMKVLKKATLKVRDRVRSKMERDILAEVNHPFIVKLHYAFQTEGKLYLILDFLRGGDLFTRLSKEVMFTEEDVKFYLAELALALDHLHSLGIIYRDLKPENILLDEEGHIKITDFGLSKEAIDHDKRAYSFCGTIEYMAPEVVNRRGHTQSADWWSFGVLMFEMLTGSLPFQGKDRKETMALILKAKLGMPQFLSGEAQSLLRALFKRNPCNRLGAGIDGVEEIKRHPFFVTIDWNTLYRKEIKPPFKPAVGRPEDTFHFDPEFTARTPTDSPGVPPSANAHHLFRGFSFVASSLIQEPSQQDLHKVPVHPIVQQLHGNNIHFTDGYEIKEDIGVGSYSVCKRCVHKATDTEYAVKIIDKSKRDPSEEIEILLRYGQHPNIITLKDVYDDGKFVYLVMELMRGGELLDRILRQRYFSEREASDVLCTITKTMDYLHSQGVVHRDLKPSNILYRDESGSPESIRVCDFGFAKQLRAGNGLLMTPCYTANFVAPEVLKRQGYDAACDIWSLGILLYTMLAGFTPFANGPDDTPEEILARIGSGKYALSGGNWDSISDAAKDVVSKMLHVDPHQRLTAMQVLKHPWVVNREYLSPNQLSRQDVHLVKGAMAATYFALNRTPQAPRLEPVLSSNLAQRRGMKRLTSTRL
Sequence of Rho-associated protein kinase 1 (Homo sapiens) (Q13464 2-1354 limits assumed): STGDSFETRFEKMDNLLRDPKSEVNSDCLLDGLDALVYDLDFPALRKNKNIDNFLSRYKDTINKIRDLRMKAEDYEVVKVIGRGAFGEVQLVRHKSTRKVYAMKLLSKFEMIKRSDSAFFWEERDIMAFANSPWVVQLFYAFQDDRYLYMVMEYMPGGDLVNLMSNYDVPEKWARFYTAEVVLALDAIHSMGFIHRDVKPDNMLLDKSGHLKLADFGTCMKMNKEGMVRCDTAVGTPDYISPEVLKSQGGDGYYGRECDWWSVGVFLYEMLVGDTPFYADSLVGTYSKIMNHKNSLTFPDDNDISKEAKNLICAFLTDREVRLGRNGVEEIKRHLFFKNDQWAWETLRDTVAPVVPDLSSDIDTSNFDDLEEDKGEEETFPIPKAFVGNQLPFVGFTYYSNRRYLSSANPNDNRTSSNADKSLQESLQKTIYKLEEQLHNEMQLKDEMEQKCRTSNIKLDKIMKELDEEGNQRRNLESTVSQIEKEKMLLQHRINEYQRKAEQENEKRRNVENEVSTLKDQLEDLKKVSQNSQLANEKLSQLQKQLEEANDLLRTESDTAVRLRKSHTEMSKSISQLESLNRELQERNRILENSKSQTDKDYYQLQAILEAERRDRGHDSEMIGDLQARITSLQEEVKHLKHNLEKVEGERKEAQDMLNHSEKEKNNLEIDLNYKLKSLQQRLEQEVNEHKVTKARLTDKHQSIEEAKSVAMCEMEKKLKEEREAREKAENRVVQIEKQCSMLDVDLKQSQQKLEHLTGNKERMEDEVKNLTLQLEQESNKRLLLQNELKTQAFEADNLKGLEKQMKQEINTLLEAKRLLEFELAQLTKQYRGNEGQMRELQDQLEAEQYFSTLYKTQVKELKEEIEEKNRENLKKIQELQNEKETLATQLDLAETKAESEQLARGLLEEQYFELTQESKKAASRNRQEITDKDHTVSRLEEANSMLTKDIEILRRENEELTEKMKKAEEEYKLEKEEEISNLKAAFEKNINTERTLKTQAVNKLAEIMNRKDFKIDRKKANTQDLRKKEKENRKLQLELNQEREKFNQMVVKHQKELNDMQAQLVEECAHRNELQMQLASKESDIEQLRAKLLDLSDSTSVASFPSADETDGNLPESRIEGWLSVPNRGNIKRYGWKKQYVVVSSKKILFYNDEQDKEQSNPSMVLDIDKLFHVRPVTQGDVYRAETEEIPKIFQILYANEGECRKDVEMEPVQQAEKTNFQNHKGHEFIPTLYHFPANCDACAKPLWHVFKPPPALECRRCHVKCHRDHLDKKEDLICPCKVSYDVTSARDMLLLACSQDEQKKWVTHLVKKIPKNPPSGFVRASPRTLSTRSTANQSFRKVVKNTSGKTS
Sequence of Ribosomal protein S6 kinase alpha-1 (Homo sapiens) (Q15418 whole entry): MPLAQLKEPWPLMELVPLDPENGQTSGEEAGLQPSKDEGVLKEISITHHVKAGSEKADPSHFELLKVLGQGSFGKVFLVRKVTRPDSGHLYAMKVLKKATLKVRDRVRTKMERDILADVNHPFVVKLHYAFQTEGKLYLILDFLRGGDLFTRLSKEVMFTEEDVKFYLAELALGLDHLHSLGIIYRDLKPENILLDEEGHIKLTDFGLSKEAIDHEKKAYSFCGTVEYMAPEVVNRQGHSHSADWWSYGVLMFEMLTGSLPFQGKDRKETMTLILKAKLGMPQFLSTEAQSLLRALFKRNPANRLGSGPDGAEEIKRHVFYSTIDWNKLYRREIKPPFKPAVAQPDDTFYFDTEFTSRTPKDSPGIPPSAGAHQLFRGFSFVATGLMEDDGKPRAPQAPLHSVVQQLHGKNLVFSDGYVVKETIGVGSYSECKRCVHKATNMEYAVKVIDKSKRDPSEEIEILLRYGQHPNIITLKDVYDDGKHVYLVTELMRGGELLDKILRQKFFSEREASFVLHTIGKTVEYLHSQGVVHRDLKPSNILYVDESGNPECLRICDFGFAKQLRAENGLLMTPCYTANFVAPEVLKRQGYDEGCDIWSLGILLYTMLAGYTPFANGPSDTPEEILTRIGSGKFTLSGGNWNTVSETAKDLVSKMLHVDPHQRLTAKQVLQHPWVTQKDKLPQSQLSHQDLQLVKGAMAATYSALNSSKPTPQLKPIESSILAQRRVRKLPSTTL
Sequence of Rho-associated protein kinase 2 (Homo sapiens) (O75116 whole entry, looked up): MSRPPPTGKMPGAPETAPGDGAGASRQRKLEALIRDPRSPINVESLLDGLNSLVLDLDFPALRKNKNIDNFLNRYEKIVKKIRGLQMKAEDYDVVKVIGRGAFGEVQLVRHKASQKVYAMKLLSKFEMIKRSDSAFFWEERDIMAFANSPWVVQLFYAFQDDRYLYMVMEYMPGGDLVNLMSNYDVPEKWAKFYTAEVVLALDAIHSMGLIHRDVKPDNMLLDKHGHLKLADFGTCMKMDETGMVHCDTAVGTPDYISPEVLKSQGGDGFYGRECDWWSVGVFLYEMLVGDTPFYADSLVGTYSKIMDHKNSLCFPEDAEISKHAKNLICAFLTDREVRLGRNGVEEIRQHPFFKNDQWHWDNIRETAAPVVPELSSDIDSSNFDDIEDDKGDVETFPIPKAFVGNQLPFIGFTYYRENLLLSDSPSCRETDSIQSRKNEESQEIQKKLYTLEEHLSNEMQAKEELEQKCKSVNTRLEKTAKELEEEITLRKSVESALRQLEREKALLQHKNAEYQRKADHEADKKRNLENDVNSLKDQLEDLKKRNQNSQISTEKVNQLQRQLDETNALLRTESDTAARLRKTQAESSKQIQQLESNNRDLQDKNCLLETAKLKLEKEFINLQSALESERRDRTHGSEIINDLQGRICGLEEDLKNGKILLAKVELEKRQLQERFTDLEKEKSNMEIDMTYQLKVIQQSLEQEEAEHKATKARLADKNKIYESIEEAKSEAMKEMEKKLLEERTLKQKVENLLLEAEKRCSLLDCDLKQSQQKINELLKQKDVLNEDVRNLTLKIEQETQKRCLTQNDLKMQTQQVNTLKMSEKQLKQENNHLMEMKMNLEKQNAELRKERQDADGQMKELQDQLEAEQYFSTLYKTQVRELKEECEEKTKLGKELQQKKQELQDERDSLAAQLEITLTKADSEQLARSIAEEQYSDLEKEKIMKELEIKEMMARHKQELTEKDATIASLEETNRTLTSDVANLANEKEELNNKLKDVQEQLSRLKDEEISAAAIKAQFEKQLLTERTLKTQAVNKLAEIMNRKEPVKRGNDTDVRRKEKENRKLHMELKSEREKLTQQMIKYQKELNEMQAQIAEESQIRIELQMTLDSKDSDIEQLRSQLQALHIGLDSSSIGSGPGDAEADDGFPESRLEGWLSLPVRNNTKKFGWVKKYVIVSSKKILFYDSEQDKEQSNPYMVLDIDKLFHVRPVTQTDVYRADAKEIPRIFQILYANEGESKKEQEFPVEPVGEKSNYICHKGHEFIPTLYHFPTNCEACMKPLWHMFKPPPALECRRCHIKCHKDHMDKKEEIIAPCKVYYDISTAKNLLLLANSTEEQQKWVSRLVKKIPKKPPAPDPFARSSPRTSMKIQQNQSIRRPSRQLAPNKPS

Compound | inhibition [1] | inhibition [2] | inhibition [3] | inhibition [4] | inhibition [5] | inhibition [6] | inhibition [7] | inhibition [8] | inhibition [9] | inhibition [10] | inhibition [11] | inhibition [12] | inhibition [13] | inhibition [14] | inhibition [15] | inhibition [16] | inhibition [17] | inhibition [18] | inhibition [19] | inhibition [20]
Cc1ccc(C(=O)NC2CC2)cc1-c1ccc2[nH]ncc2c1 | 0.22% | -3.35% | -2.14% | -1.78% | 1.62% | -1.53% | -0.47% | -1.3% | -0.54% | -0.64% | 6.16% | 0.52% | 16.1% | 1.16% | 1.93% | 2.94% | 4.97% | -0.94% | 0.23% | -0.73%
COC(=O)Nc1nc2cc(Oc3ccc(NC(=O)Nc4cccc(Br)c4)cc3)ccc2[nH]1 | 4.58% | 2.07% | 3.88% | 1.83% | 2.02% | 0.8% | 2.14% | 1.95% | 1.14% | 2.54% | 7.16% | 3.44% | 6.83% | 1.44% | 1.53% | 1.69% | 0.56% | 1.65% | 2.4% | 1.97%
COc1cccc(-n2ncc3c(N/N=C/c4ccc(C)cc4)ncnc32)c1 | 8.29% | 5.18% | 9.61% | 3.66% | 7.27% | 3.43% | 5.99% | 2.31% | 4.53% | 3.27% | 4.15% | 3.08% | 5.34% | 2.5% | 6.59% | 0.75% | 5.14% | 3.75% | 4.8% | 0.68%
